Source: PubChem BioAssay (several laboratories)
Sampled rows, rich in hits. Any-hit rate of the full collection: about 5.2%.
GRIN3A LBD mod: binders of NR3A ligand-binding domain, primary screen, biophysical, differential scanning fluorimetry, uHTS. Glutamate receptor ionotropic, NMDA 3A (GRIN3A) ligand-binding domain. NR3A LBD differential scanning fluorimetry, Tm shift; 0% = protein alone, 100% = glycine-bound protein. Tm shift relative to glycine control, % at 25 µM. 2.5% of 340,000 active;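 active means melting temperature shift of at least 10% of the positive control shift, at one fixed dose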
NadD inh: inhibitors of S. aureus NadD, primary screen, biochemical, colorimetric, uHTS | 0.78% of 360,000 active | inhibition, % at 20 µM | purified NadD enzyme, colorimetric absorbance read-out; in the data active means inhibition above about 26%
Vif imaging: HIV Vif self-association inhibitors, primary screen, imaging, HEK293T, single point; HEK293T cells, Vif self-association by quenched fluorescence, 24 h; 0.35% of 340,000 active; inhibition, % at 7.49 µM; AID 602346, 2012; in the data active means inhibition above about 50%, passing the limit was not always enough; inconclusive means no clear call, values can overlap the other calls; inactive means below about 31%
SKN-1 block: suppressors of acrylamide-induced Pgst-4::GFP reporter in worms, primary screen, SKN-1 inhibitor project, whole organism, uHTS, GFP/RFP fluorescence ratio, strain VP596 | C. elegans VP596 Pgst-4::GFP/RFP ratio, 24 h | inhibition, % at 21.8 µM | 0.49% of 360,000 active | AID 624304, 2012;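 active means interference check ratio from 0.5 to 1.5 plus GFP to RFP signal ratio inhibition reaching or exceeding a fixed threshold, cut at about 30% in these data, passing the limit was not always enough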
SMARCA2 act: SMARCA2 (BRM) function activators, primary screen, cell-based, luminescence, high throughput; MG213 cells, MMTV-luciferase reporter, dexamethasone, overnight; activation, % at 9.1 µM; 1% of 370,000 active; AID 652017, 2013; in the data active means activation above about 7.8%;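 further: 0% = vehicle wells and 100% = reference activator wells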
esBAF inh: Bmi1 luciferase reporter increase in mESCs, primary screen, esBAF inhibitor project, mouse ES cells, Bmi1 luciferase knock-in, single point; 24 h; 100% = twice the neutral-well signal; reporter increase, % at 12.5 µM; 2% of 350,000 active; in the data active means activation above about 40%; inconclusive means no clear call, values can overlap the other calls;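 further: 0% = median of the plate's neutral control wells and 100% = double that signal; a rise in the Bmi1 reporter signal indicates esBAF inhibition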
* hit, by the source's call; ? = inconclusive; . = not tested or not shown.

SMILES	GRIN3A LBD mod	NadD inh	Vif imaging	SKN-1 block	SMARCA2 act	esBAF inh
O=C(COc1ncnc2cc(Cl)ccc12)c1ccc2c(c1)OCCO2	3	3	-1	3	5	59*
CO[C@@H]1CN(C)C(=O)c2ccc(NC(=O)c3ccccc3)cc2OC[C@@H](C)N(C(C)=O)C[C@H]1C	.	.	.	.	.	-1
COc1ccc(S(=O)(=O)N2CC[C@H]3[C@H](CO)Nc4ccc(-c5ccc(C#N)cc5)cc4[C@H]32)cc1	.	.	.	.	.	-7
Cc1cc(C(=O)Nc2cccc3c2O[C@H](CN(C)C(=O)Nc2ccc4c(c2)OCO4)[C@@H](C)CN([C@@H](C)CO)C3=O)n(C)n1	.	.	.	.	.	4
C[C@@H]1CN([C@@H](C)CO)C(=O)c2cc(NC(=O)C3CCCCC3)ccc2O[C@@H](C)CCCCO[C@@H]1CN(C)Cc1ccccc1	.	.	.	.	.	-3
C[C@@H]1CN([C@@H](C)CO)C(=O)c2cccc(NS(=O)(=O)c3ccccc3)c2O[C@@H]1CN(C)C(=O)Nc1ccc(C(F)(F)F)cc1	.	.	.	.	.	0
Cc1cc(C(=O)Nc2cccc(C(=O)O)c2)c(C)o1	-1	2	2	11	5	-7
Cc1ccc(-c2nn(-c3ccccc3)cc2/C=N/NC(=O)c2ccc(Br)o2)cc1	-5	4	-17	9	0	64*
Cc1ccccc1Nc1nc(N)nc(CSc2nnc3sc4ccccc4n23)n1	0	5	-6	2	1	2
O=C(Nc1cccc(NC(=O)c2cccc(F)c2)n1)c1cccc(F)c1	12*	2	2	52	0	20
Cc1cc(-c2nnc(SCC(=O)c3ccc(Cl)cc3)o2)no1	-2	3	92*	0	-1	.
COc1ccc(C)cc1NC(=O)c1ccccc1NS(=O)(=O)c1ccc(Cl)s1	17*	-5	-16	16	-6	-50
O=C(CCCN1C(=O)/C(=C/c2cccs2)SC1=S)Nc1cccc(O)c1	14*	-1	-2	38	-4	8
Cc1cc(NC(=O)c2cccc(Br)c2)n[nH]1	0	0	-3	0	7	47*
Cc1nnc(SCc2ccc(F)cc2)s1	1	-6	.	-6	5	53*
CC(=O)n1c2c(c3ccccc31)OC(N)=C(C#N)C2c1cccc(Cl)c1Cl (stereo not given)	13*	3	1	-5	-1	-3
O=C(Nc1ccc2nc(-c3ccco3)[nH]c2c1)c1ccco1	-2	4	6	-1	2	32
c1ccc(Cn2c3ccccc3c3nnc(SCCN4CCCCC4)nc32)cc1	1	5	-5	9	7.9*	.
COc1cccc(-c2nnc(-c3ccc(C(F)(F)F)cc3)o2)c1	2	-4	-2	19	1	55*
C[C@@H]1CCCCO[C@H](CN(C)CC2CCCCC2)[C@H](C)CN([C@H](C)CO)C(=O)c2cc(NC(=O)Nc3ccccc3)ccc2O1	.	.	.	.	.	3
Cc1ccc(NC(=O)Nc2cccnc2)cc1Cl	31*	-7	.	-5	-2	?
O=C(C[C@@H]1C[C@@H]2c3cc(NC(=O)c4cccnc4)ccc3O[C@@H]2[C@H](CO)O1)NCC(F)(F)F	.	.	.	.	.	-3
O=[N+]([O-])c1cc(C=NN2CCCCCC2)ccc1Cl	-2	2	5	18	0	74*
Cc1ccc(C(=O)N(C)CC(=O)Nc2ccc(N3CCOCC3)cc2)s1	-2	0	0	35*	2	20
CCCNC(=O)N(C)C[C@H]1Oc2cc(-c3ccccc3F)ccc2S(=O)(=O)N([C@H](C)CO)C[C@H]1C	.	.	.	.	.	-3
O=C(C[C@H]1CC[C@H](NC(=O)Nc2ccc(F)cc2)[C@H](CO)O1)NCc1cccc(F)c1	.	.	.	.	.	-3
N#Cc1c(NC(=O)c2ccccc2)sc2c1CCC2	4	-11	2	19	1	.
CN1CCc2cc3c(c4c2[C@H]1[C@H](O)c1ccccc1-4)OCO3	-1	6	-4	24	9.3*	4
CCOC(=O)c1csc(-c2csc(CCNC(=O)c3ccccc3)n2)n1	.	-3	51*	8	0	3
